# PubChem BioAssay AID686979 (National Center for Advancing Translational Sciences (NCATS), 2013)
# Several values for one entry are separate records, joined by “and”; a condition that tells them apart may be missing. Equal entries are not always repeated. The whole screen tested about 420,000 compounds, of which about 50,000 (12%) were called active. About 26% were inconclusive and are not listed. Shown is part of a subset that was picked to be rich in actives. A number with no mark means an inactive call. Calls follow the shape of the dose curve; as a rule, active = well fitted inhibition curve with a large enough effect; inconclusive = small, poorly fitted or top-dose-only effect; inactive = flat fitted curve, though single readings scatter.
# Assay: qHTS for Inhibitors of human tyrosyl-DNA phosphodiesterase 1 (TDP1): qHTS in cells in presence of CPT; also: nearly all actives have a fitted effect of over 55% in size
# Settings: chicken DT40 Tdp1-/-;hTDP1 cells + 20 nM CPT, ATP luminescence, 48 h; series mostly up to 46.2 µM; activity change, negative = growth inhibition: at the top concentration
# Summary of the method: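 Cell growth measured by CellTiter-Glo luminescence after a minimum 48 h, 37 C compound exposure with 20 nM CPT in Tdp1-knockout DT40 cells stably expressing hTDP1, seeded 400/well; qHTS titration format.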
# % is scaled to controls: 0 for no effect and ±100 for the full control effect; potency is read from the fitted curve at half-maximal effect.
SMILES,"activity change, negative = growth inhibition",Potency
CC(Cc1cccs1)NCc1ccc(Cl)cc1 (stereo not given),-21%,
O=C(N/N=C/c1ccc([N+](=O)[O-])o1)c1cc([N+](=O)[O-])cc([N+](=O)[O-])c1O,-39.1%,
CCOc1ccc(CN(CCCl)CCCl)cc1C(=O)OC,,4.11 µM (active)
CC(=NCC1CCCO1)c1c(O)n(-c2ccccc2)c(=O)[nH]c1=O (stereo not given),,inactive
O=C(c1ccccc1[N+](=O)[O-])N1CCC2(CC1)OCCO2,-10.9%,
CCCCCCN=C(CC)c1c(O)n(CCCC)c(=O)[nH]c1=O,,14.6 µM (active)
Cc1cc2n(n1)C(c1cc(C(C)(C)C)c(O)cc1O)Nc1ccccc1-2 (stereo not given),,14.6 µM (active)
c1ccc2c(c1)[I+]c1ccccc1-2,,33.5 nM (active) and 15.8 nM (active) and 79.4 nM (active)
CN(C)CC1Oc2ccccc2OC1(O)c1ccccc1 (stereo not given),,2.06 µM (active)
O=C(CCCn1c(=O)[nH]c2cc(Cl)ccc2c1=O)N1CCC2(CC1)OCCO2,-18.1%,
CCCCC/C=C\C/C=C\C/C=C\C/C=C\CCCCCC(=O)NCCO,-4.85% [at 4.12 µM],
O=[N+]([O-])c1cnc2ccc3ccccc3c2c1,6.91%,
O=c1c2ccccc2nc(CBr)n1-c1ccc(Cl)cc1,-28.4%,
O=C(COC(=O)c1ccccc1)Nc1ccc(Cl)cc1C(=O)c1ccccc1,-11%,
O=C1NC(=O)C(Cc2ccccc2)C(=O)N1,-5.53%,
COc1cc2c(cc1OC)[C@@H]1C(=O)c3ccc(O)c(CC=C(C)C)c3OC1CO2 (stereo not given in full),2.99%,
O=C(O)CCn1cc(C=C2C(=O)NC(=S)NC2=O)c(-c2cccc(Br)c2)n1,1.42%,
COC(=O)C1=C(c2ccc(F)cc2OCc2ccccc2)C[C@@H]2CC[C@H]1N2C(=O)NCc1ccc(OC)c(OC)c1,,18.4 µM (active)
Cc1ccc(N2C(=O)NC(=O)C(CCc3ccncc3)(Cc3cccc(Cl)c3Cl)C2=O)cc1 (stereo not given),-5.48%,
O=C1CC(=O)N(Cc2ccccc2)C(=O)N1CCCCCCN1C(=O)CC(=O)N(Cc2ccccc2)C1=O,20.6%,
CN1CCC(OC(=O)c2cccc(F)c2)CC1,-5.62%,
c1cncc(CNC2=NCCC2)c1,3.64%,

SMILES,"activity change, negative = growth inhibition",Potency
c1cc2c(cc1[C@H]1OC[C@H]3[C@@H]1CO[C@@H]3c1ccc3c(c1)OCO3)OCO2,-10.6%,
CCOP(=S)(OCC)SCOC(=O)NCC(=O)OC,-6.7%,
COC(=O)COc1cc(C)cc2oc(=O)c3c(c12)CCCC3,-6.26%,
CCOP(=S)(OCC)C(O)CCCCCn1c(=O)c(F)cn(C2CCCO2)c1=O (stereo not given),-1.03%,
N[C@@H](Cc1c[nH]c2ccccc12)c1nnc(SCc2c(F)cccc2Cl)o1,-13%,
COc1cccc(-c2nc3ccc(N4CCN(C)CC4)cc3[nH]2)c1,-18.1%,
COc1ccc2[nH]cc(CCNCc3ccc(Br)cc3)c2c1,,13 µM (active)
O=C(Nc1cccc2ccccc12)N1CCC2(CC1)OCCO2,1.32%,
O=C(OCCN1CCOCC1)C1(c2ccccc2)CCCC1,7.49%,
Cn1cc(C(=O)OCC(=O)N2CCCC2)c2ccccc21,1.39%,
CCCCOc1ccc(C(=O)N2CC(=O)Nc3ccc(Br)cc3C2c2ccc(F)cc2)cc1 (stereo not given),,23.1 µM (active)
COc1ccc2[nH]c3c(c2c1)CCN[C@H]3C,5.04%,
CCC(=O)OC(Cc1ccccc1)(c1ccccc1)C(C)CN(C)C (stereo not given),-3.39%,
O=C1C2CCN(CC2)C1(CO)CO,,2.66 µM (active)
C[C@]12CCC3C(CC[C@H]4C[C@@H](O)CC[C@]34C)C1CC[C@@H]2O (stereo not given in full),-6.05%,
CC(CC(C#N)(c1ccccc1)c1ccccc1)N1CCCCC1 (stereo not given),14.4%,
CN(C)CCCN=Cc1c(O)n(Cc2ccco2)c(=O)[nH]c1=O,-9.19%,
CCNc1nc2[nH]c(=O)c3c(c2s1)OC(N)=C(C#N)C3c1cccs1 (stereo not given),-26.8%,
CSc1nc2ccc(C)cc2c(=O)n1-c1cccnc1,-17.6%,
CCOC(=O)C1CN(C)CCC1=O (stereo not given),-17.2%,
N#CC1=C(N)Oc2c(c(=O)oc3ccccc23)C1c1ccccc1OC(=O)c1cccs1 (stereo not given),,18.4 µM (active)
CN1CCN(C(=S)SCC(=O)Nc2ccc(Cl)cc2C(=O)c2ccccc2)CC1,,14.6 µM (active)

SMILES,"activity change, negative = growth inhibition",Potency
CCC1(CC(C)c2ccccc2)C(=O)NC(=O)NC1=O (stereo not given),-0.717%,
CC1CC=CCC12C(=O)NC(=S)NC2=O (stereo not given),-9.4%,
Cc1ccc(Cn2c(C)c3cnn(CC(=O)N4CCC5(CC4)OCCO5)c(=O)c3c2C)cc1,,20.6 µM (active)
CCOC(=O)[C@]12Cc3cc(OC)ccc3[C@H]1N(C(C)C)C(=O)c1ccccc12,,13 µM (active)
O=c1[nH]c(=O)n(Cc2ccccc2)c(O)c1/C=N/Nc1c(F)c(F)c(F)c(F)c1F,-13.6%,
O=C(N/N=C/c1c(O)n(C2CC2)c(=S)[nH]c1=O)c1ccccc1Cl,13.4%,
COc1ccc(C)cc1N(CC(=O)N1CCC(C)CC1)S(=O)(=O)c1ccc(C)cc1,,18.4 µM (active)
CC(C)(Cc1c[nH]c2ccc(Cl)cc12)NCCOc1ccccc1OCC1CC1,,21.1 µM (active) and 6.51 µM (active)
O=C1NC(=O)C(CCc2ccccn2)(Cc2cccc(Cl)c2Cl)C(=O)N1c1ccc(Br)cc1 (stereo not given),-15%,
CN(C)C(=O)Oc1cc(=O)n2c3c(cccc13)CCC2,-1.55%,
CN(C)C(=O)NC(O)C(Cl)(Cl)Cl (stereo not given),-0.512%,
COC(=O)N(c1ccc(OC)cc1)P1(=S)OCCC(C)O1 (stereo not given),,14.6 µM (active)
C[C@@]1([C@@H](NP(=O)(c2ccccc2)c2ccccc2)c2ccccc2)C[C@H]1CCO,,9.2 µM (active)
N[C@H](C(=O)O)c1cc(=O)[nH]o1,-1.29%,
CNP1(NC)=Nc2nn(-c3ccccc3)c(N)c2C(c2ccccc2)=N1,-13.9%,
O=C(Nc1ccc(Cl)cc1C(=O)c1ccccc1)c1cc(Cl)cc(Cl)c1,-9.22%,
CC1CCC(N(C)C2CCN(C)CC2)CC1 (stereo not given),-14.5%,
Cc1nc2nc(C)c(CCC(=O)N3CCC4(CC3)OCCO4)c(C)n2n1,-1.59%,
COc1cc(OC)cc(C2(C#N)CCN(C)CC2)c1,-17.9%,
CC(C)(C)c1ccc(S(=O)(=O)Nc2ccc(O)c(Sc3nc4ccccc4s3)c2)cc1,,18.4 µM (active)
CC(C)c1ccc(-n2c(O)c(/C=N/N3CCOCC3)c(=O)[nH]c2=S)cc1,2.61%,
Cc1cc2ccccn2c1C(C[N+](=O)[O-])c1c(F)cccc1Cl (stereo not given),,18.4 µM (active)

SMILES,"activity change, negative = growth inhibition",Potency
Cc1c(C(=O)O)cccc1-n1c(C)cc(/C=C2\C(=O)NC(=O)N(c3ccc4c(c3)OCO4)C2=O)c1C,22.5%,
CN1C2C=C(N(C(=O)c3ccc(Cl)cc3)c3ccccc3)CC1CC2 (stereo not given),-11.7%,
C=CCSSCC=C,-2.1%,
CC(Cc1ccccc1)NCCC(c1ccccc1)c1ccccc1 (stereo not given),,9.2 µM (active)
O=C(COC(=O)Cc1ccccc1)Nc1ccc(F)cc1,38.9%,
CCN(CC)C(=O)Oc1ccc(NC(=O)N2CCOCC2)cc1,-13%,
CC1C2Cn3c(nc4ccccc43)C1N(C)O2 (stereo not given),-1.39%,
COc1ccc(-c2nc(CS(=O)CC(=O)N3CCC4(CC3)OCCO4)c(C)o2)cc1 (stereo not given),-11.2%,
CC1(C)Cc2c(C#N)c(N3CCNCC3)nc(-c3ccco3)c2CS1,,18.4 µM (active)
COc1ccc(Cn2c(O)c(/C=C3/C=CC=N3)c(=O)[nH]c2=O)cc1,,20.6 µM (active)
CN1CCc2cc3c(cc2[C@H]1[C@@H]1OC(=O)c2c1ccc1c2OCO1)OCO3,1.03%,
CN(C)CC1CCCCC1=O (stereo not given),,5.8 µM (active)
O=C(O)c1cc[c]([Sb](=[O])([OH])[OH])cc1[N+](=O)[O-],-6.27%,
CCOC(=O)C(O)(c1ccc(N=Cc2ccccc2O)c(C)c1)C(F)(F)F (stereo not given),-6.07%,
O=c1c2ccccc2nc(/C=C/c2ccco2)n1-c1ccccc1O,,14.6 µM (active)
COC(=O)C(O)(c1ccc(NC(=O)c2ccco2)c(OC)c1)C(F)(F)F (stereo not given),-6.8%,
Cc1c(Oc2cc(NN3CCCCC3)c([N+](=O)[O-])cc2[N+](=O)[O-])cccc1[N+](=O)[O-],-26.6%,
CC1([N+](=O)[O-])COP(=O)(Nc2ccc(F)cc2)OC1 (stereo not given),0.366%,
COC(=O)[C@@H]1C(OC(=O)c2ccccc2)CC2CCC1N2C (stereo not given in full),-19.5%,
